“And” between values parts separate entries of the source, which are not always exact repeats. Identical values can stand only once. Inconclusive results are not listed. The source holds several records for some structures; these can differ, active in one and inactive in another. The source made the active and inactive calls. How the source made its calls, unless noted: active means hit-call score of the fitted dose curve at least 0.9, where 1 is the maximum; inactive means score below 0.9.
Legend:
[1] = ATG_Hpa5_TRANS: Attagene TRANS-FACTORIAL HepG2 Assay for human GAL4-Hpa5 Hepatocyte Transcription Factor Basal Promoter (AID 2282975; active means hit-call score of the fitted dose curve at least 0.9, where 1 is the maximum;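 further: hits are increases in reporter mRNA over DMSO baseline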); conditions: HepG2 Attagene GAL4-Hpa5 transcription reporter
Method in brief: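 Gain-of-signal versus DMSO is fitted for reporter mRNA quantified by RT-PCR and capillary electrophoresis after 24 h exposure. This endpoint is an internal background marker in transiently transfected HepG2 cells carrying GAL4-UAS reporter units.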

[2] = ATG_GAL4_TRANS: Attagene TRANS-FACTORIAL HepG2 Assay for GAL4 (Internal Marker) (AID 2282976; active means hit-call score of the fitted dose curve at least 0.9, where 1 is the maximum); conditions: HepG2 Attagene TRANS GAL4 internal marker reporter
Method in brief: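 Fluorescence from capillary electrophoresis of labelled RT-PCR products quantifies reporter mRNA induction after 24 h dosing of HepG2 cells carrying transfected GAL4-UAS reporter transcription units. Vehicle DMSO serves as baseline.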

[3] = molecular target: Estrogen-related receptor gamma (Homo sapiens) (UniProt P62508); experiment: ATG_ERRg_TRANS: Attagene TRANS-FACTORIAL HepG2 Assay for human Estrogen-Related Receptor gamma (ERRg) (AID 2282977; active means hit-call score of the fitted dose curve at least 0.9, where 1 is the maximum;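 further: hits increase reporter signal over DMSO so potencies reflect activators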); conditions: HepG2 Attagene TRANS reporter, ERRg transactivation
Method in brief: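 Readout: fluorescent reporter-mRNA fragments resolved by capillary electrophoresis after RT-PCR and HpaI cut. Cells: transiently transfected HepG2 carrying GAL4-UAS reporters driven by exogenous NR-Gal4 chimeras, dosed 24 h. Activity fitted upward relative to DMSO baseline.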

[4] = molecular target: Bile acid receptor (Homo sapiens) (UniProt Q96RI1); experiment: ATG_FXR_TRANS: Attagene TRANS-FACTORIAL HepG2 Assay for Farnesoid X Receptor (FXR) (AID 2282979; active means hit-call score of the fitted dose curve at least 0.9, where 1 is the maximum;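 further: hits raise reporter mRNA above DMSO so AC50 marks FXR activation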); conditions: HepG2 Attagene TRANS FXR-GAL4 reporter transcription
Method in brief: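 Chimeric FXR-GAL4 activity in transiently transfected human HepG2 liver cells is scored as induction of reporter mRNA after 24 h of dosing. Detection uses RT-PCR with fluorescent labelling and capillary electrophoresis, with DMSO serving as baseline.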

[5] = molecular target: Oxysterols receptor LXR-beta (Homo sapiens) (UniProt P55055); experiment: ATG_LXRb_TRANS: Attagene TRANS-FACTORIAL HepG2 Assay for human Liver X Receptor beta (LXRb) (AID 2282981; active means hit-call score of the fitted dose curve at least 0.9, where 1 is the maximum); conditions: HepG2 Attagene TRANS GAL4-LXRb reporter, mRNA
Method in brief: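 After 24 h of chemical treatment, transfected HepG2 cells yield total RNA; reporter cDNA is PCR-amplified, FAM-labelled, HpaI-cut and run on capillary electrophoresis. Signal reflects chimeric LXRb-Gal4 activity on GAL4-UAS reporters.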

[6] = molecular target: Hepatocyte nuclear factor 4-alpha (Homo sapiens) (UniProt P41235); experiment: ATG_HNF4a_TRANS: Attagene TRANS-FACTORIAL HepG2 Assay for human Hepatocyte Nuclear Factor 4 alpha (HNF4a) (AID 2282982; active means hit-call score of the fitted dose curve at least 0.9, where 1 is the maximum); conditions: HepG2 HNF4a transactivation reporter, mRNA readout
Method in brief: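 Multiplexed reporter assay: transfected HepG2, 24 h exposure, total RNA → oligo(dT) RT → PCR → 6-FAM extension → HpaI digest → CE fluorescence. DMSO = negative control.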

[7] = ATG_M_06_TRANS: Attagene TRANS-FACTORIAL HepG2 Assay for M06 Transcription Factor (Internal Marker) (AID 2282983; active means hit-call score of the fitted dose curve at least 0.9, where 1 is the maximum); conditions: HepG2 Attagene TRANS M06 internal marker reporter
Method in brief: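 Human liver HepG2 cells bearing transiently transfected chimeric NR-GAL4 reporter units were treated with chemicals for 24 h. Total RNA was reverse-transcribed, reporter sequences amplified and labelled, then quantified by capillary electrophoresis. Activity was fitted upward relative to DMSO.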

[8] = ATG_M_32_TRANS: Attagene TRANS-FACTORIAL HepG2 Assay for M32 Transcription Factor (Internal Marker) (AID 2282984; active means hit-call score of the fitted dose curve at least 0.9, where 1 is the maximum;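 further: transcript level of a background control reporter unit measured by RT-PCR and capillary electrophoresis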); conditions: HepG2 Attagene TRANS M32 internal marker reporter
Method in brief: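 Cell-based TRANS-format assay in HepG2: exogenous chimeric GAL4 reporter units transiently expressed, compounds applied 24 h. Reporter mRNA detected by RT-PCR plus capillary electrophoresis; this readout is an internal background marker.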

[9] = molecular target: Nuclear receptor subfamily 4 group A member 2 (Homo sapiens) (UniProt P43354); experiment: ATG_NURR1_TRANS: Attagene TRANS-FACTORIAL HepG2 Assay for human Nuclear Receptor Related Protein 1 (NURR1) (AID 2282985; active means hit-call score of the fitted dose curve at least 0.9, where 1 is the maximum); conditions: HepG2 Attagene TRANS reporter, mRNA readout
Method in brief: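 Measures transcriptional activation by an exogenous NR-Gal4 chimera in transfected HepG2 liver cells. After 24 h, reporter RNA is reverse-transcribed, amplified and resolved by capillary electrophoresis; DMSO defines baseline.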

[10] = molecular target: Transcriptional activator Myb (Homo sapiens) (UniProt P10242); experiment: ATG_Myb_CIS: Attagene CIS-FACTORIAL HepG2 Assay for human Myeloblastosis (Myb) Proto-Oncogene Transcription Factor (AID 2282986); conditions: HepG2 Attagene CIS-FACTORIAL Myb reporter transcription; actives raise or lower the signal
Method in brief: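 Endogenous transcription factor activity at a Myb-responsive cis element is reported in human liver HepG2 cells after 24 h chemical treatment. Reporter mRNA is detected by RT-PCR and capillary electrophoresis fluorescence, with DMSO as baseline.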

[11] = molecular target: Nuclear respiratory factor 1 (Homo sapiens) (UniProt Q16656); experiment: ATG_NRF1_CIS: Attagene CIS-FACTORIAL HepG2 Assay for human Nuclear Respiratory Factor 1 (NRF1) Orphan Gene (AID 2282987); conditions: HepG2 NRF1 cis-element reporter, Attagene multiplex; actives raise or lower the signal
Method in brief: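 Human hepatoma HepG2 cells carrying transfected promoter-regulated reporter units were incubated with test chemicals for 24 h. Reporter transcripts were measured by RT-PCR plus capillary electrophoresis, and endpoints derived by bidirectional fitting with DMSO as baseline.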

[12] = ATG_NFI_CIS: Attagene CIS-FACTORIAL HepG2 Assay for human Nuclear Factor I (NFI) (AID 2282989); conditions: HepG2 cis-regulatory reporter, NFI response element transcription; actives raise or lower the signal
Method in brief: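 Reporter transcripts were measured by RT-PCR with fluorescent primer extension and capillary electrophoresis 24 h post-treatment. HepG2 cells carried transiently transfected cis-regulated reporter constructs reporting endogenous factor activity; gain or loss fitted against DMSO baseline.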

[13] = molecular target: Myc proto-oncogene protein (Homo sapiens) (UniProt P01106); experiment: ATG_Myc_CIS: Attagene CIS-FACTORIAL HepG2 Assay for human Myelocytomatosis (Myc) Proto-Oncogene Transcription Factor (AID 2282990); conditions: HepG2, Attagene cis-reporter transcription factor activity; actives raise or lower the signal
Method in brief: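 Cells of the HepG2 human liver line bear multiple cis-driven reporter transcription units. Reporter mRNA after 24 h exposure is reverse-transcribed, amplified, labelled and resolved by capillary electrophoresis, with gain- or loss-of-signal fitting relative to DMSO.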

[14] = ATG_NRF2_ARE_CIS: Attagene CIS-FACTORIAL HepG2 Assay for human Nuclear Factor Erythroid 2 Related Factor 2 (NFR2) response to Antioxidant Response Elements (ARE) (AID 2282992); conditions: HepG2 Attagene ARE/NRF2 reporter, transcription factor activity; actives raise or lower the signal;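 on AC50: reporter mRNA level measured by RT-PCR and capillary electrophoresis fluorescence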
Method in brief: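 Endogenous transcription factor activity in human liver HepG2 cells is tracked via a cis-element-driven reporter within a multiplexed set. mRNA induction is read by RT-PCR and capillary electrophoresis after 24 h, with DMSO as baseline.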

[15] = molecular target: Cellular tumor antigen p53 (Homo sapiens) (UniProt P04637); experiment: ATG_p53_CIS: Attagene CIS-FACTORIAL HepG2 Assay for human p53 Transcription Factor (AID 2282994); conditions: HepG2 p53 cis-element reporter, Attagene mRNA; actives raise or lower the signal
Method in brief: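 Steps: transfect HepG2 with multiplexed cis reporter constructs; dose chemicals 24 h; extract RNA, reverse-transcribe, PCR-amplify reporter sequences; FAM-label, HpaI-digest, resolve fragments by CE. Activity fitted both directions relative to DMSO.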

[16] = BSK_3C_TissueFactor: BioMAP Diversity Plus: 3C Assay for Tissue Factor Biomarker Activity (AID 2282997); conditions: BioMAP 3C HUVEC, tissue factor biomarker readout; actives raise or lower the signal
Method in brief: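 Cells used were primary human umbilical vein endothelial cells. They were dosed with chemical, and after 24 h Tissue Factor was quantified by ELISA. Curves were fitted bidirectionally with DMSO as baseline.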

[17] = molecular target: Oxysterols receptor LXR-alpha (Homo sapiens) (UniProt Q13133); experiment: ATG_LXRa_TRANS: Attagene TRANS-FACTORIAL HepG2 Assay for human Liver X Receptor alpha (LXRa) (AID 2282980; active means hit-call score of the fitted dose curve at least 0.9, where 1 is the maximum); conditions: HepG2 Attagene TRANS reporter, LXRa transactivation
Method in brief: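 Transient HepG2 transfectants, 24 h dosing, RT-PCR/CE mRNA reporter quantitation; gain-of-signal vs DMSO.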

[18] = ATG_NF_kB_CIS: Attagene CIS-FACTORIAL HepG2 Assay for human Nuclear Factor Kappa B (NF-kB) (AID 2282991); conditions: HepG2 Attagene cis-factorial NF-kB reporter mRNA; actives raise or lower the signal
Method in brief: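 Multiplexed cis-reporter assay in transiently transfected HepG2. 24 h treatment; RNA isolated, RT-PCR, labelled fragments resolved by CE. DMSO baseline.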

[19] = ATG_Oct_MLP_CIS: Attagene CIS-FACTORIAL HepG2 Assay for human Octamer-Binding Transcription Factor (Oct) (AID 2282993); conditions: HepG2 Attagene cis-factorial Oct reporter, mRNA; actives raise or lower the signal
Method in brief: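 Readout is reporter transcript level from RT-PCR with fluorescent primer extension and capillary electrophoresis, fitted in both directions against DMSO. Transfected HepG2 reporter units report endogenous factor activity after 24 h dosing.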

[20] = molecular target: Glucocorticoid receptor (Homo sapiens) (UniProt P04150); experiment: ATG_GR_TRANS: Attagene TRANS-FACTORIAL HepG2 Assay for human Glucocorticoid Receptor (GR) (AID 2282978; active means hit-call score of the fitted dose curve at least 0.9, where 1 is the maximum;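 further: activators score as hits since higher reporter transcript over DMSO is fitted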); conditions: HepG2 Attagene TRANS GR reporter, mRNA transcription
Method in brief: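 Multiplexed TRANS reporter system, HepG2; 24 h exposure; RNA → oligo(dT) RT → reporter-specific PCR → 6-FAM primer extension → HpaI cut → CE fluorescence. Gain-of-signal vs DMSO.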

Measured: AC50

Chain of Oxysterols receptor LXR-beta (Homo sapiens) (P55055 whole entry, looked up, the tested form may be a part): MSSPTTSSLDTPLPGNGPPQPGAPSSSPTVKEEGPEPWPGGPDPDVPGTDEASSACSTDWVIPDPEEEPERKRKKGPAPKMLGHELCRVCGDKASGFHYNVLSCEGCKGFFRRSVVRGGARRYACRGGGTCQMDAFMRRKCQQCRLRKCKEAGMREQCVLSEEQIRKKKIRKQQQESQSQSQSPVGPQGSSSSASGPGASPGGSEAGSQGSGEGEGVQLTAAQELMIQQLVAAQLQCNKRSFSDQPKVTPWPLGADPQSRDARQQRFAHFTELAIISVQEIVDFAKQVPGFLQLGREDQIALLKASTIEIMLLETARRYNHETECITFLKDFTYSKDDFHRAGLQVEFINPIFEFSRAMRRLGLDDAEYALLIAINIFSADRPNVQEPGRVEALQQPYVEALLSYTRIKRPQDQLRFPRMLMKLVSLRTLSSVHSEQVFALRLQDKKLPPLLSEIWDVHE
Chain of Myc proto-oncogene protein (Homo sapiens) (P01106 whole entry, looked up): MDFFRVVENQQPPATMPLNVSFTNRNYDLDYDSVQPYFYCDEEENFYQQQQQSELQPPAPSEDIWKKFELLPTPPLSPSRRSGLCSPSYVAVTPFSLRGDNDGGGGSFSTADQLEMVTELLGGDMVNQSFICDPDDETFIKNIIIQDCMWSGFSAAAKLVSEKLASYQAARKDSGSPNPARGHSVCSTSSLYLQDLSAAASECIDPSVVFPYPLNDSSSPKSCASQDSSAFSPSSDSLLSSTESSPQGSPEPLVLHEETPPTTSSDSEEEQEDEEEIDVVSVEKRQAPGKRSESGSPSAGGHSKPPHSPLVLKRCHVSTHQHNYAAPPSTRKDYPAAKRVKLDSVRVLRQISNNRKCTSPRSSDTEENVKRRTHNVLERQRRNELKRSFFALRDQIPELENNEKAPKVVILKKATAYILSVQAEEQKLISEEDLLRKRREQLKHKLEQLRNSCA
Chain of Estrogen-related receptor gamma (Homo sapiens) (P62508 whole entry, looked up, the tested form may be a part): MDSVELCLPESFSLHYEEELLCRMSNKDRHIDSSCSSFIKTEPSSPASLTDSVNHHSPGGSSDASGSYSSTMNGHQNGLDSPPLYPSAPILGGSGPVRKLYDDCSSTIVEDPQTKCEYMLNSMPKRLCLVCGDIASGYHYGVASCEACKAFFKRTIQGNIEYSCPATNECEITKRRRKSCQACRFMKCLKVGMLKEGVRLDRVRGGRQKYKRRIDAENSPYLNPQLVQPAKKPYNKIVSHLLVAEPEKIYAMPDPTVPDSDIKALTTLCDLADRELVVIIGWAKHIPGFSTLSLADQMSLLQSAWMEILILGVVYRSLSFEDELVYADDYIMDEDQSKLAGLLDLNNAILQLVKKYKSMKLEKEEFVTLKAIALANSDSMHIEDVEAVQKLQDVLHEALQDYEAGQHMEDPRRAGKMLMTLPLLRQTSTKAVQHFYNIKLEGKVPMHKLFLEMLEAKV
Chain of Bile acid receptor (Homo sapiens) (Q96RI1 whole entry, looked up, the tested form may be a part): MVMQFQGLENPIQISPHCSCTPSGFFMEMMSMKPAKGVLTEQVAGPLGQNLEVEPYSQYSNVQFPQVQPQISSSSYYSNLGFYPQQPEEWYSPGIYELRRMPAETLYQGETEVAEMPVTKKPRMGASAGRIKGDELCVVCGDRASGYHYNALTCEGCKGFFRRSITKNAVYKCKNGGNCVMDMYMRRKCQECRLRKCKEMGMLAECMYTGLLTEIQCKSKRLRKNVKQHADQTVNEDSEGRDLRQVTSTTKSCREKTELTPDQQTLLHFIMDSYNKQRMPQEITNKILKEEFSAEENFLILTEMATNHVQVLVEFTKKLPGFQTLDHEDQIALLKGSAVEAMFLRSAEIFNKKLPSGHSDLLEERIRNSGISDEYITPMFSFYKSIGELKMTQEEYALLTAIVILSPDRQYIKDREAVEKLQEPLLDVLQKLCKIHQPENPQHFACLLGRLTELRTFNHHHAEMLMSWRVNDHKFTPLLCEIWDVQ
Chain of Nuclear respiratory factor 1 (Homo sapiens) (Q16656 whole entry, looked up): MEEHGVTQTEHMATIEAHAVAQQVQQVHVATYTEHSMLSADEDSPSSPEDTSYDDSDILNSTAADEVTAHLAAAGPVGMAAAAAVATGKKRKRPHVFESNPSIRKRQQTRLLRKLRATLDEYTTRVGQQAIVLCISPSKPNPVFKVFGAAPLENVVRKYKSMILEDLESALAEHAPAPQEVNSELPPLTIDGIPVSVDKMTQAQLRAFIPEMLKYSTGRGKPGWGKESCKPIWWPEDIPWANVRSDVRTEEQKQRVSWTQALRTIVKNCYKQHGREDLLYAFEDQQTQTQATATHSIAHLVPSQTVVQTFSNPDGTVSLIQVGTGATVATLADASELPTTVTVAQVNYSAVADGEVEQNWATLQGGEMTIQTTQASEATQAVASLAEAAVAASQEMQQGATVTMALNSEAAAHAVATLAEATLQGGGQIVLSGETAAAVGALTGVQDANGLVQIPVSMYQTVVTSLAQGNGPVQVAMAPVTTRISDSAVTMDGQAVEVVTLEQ
Chain of Cellular tumor antigen p53 (Homo sapiens) (P04637 whole entry, looked up, the tested form may be a part): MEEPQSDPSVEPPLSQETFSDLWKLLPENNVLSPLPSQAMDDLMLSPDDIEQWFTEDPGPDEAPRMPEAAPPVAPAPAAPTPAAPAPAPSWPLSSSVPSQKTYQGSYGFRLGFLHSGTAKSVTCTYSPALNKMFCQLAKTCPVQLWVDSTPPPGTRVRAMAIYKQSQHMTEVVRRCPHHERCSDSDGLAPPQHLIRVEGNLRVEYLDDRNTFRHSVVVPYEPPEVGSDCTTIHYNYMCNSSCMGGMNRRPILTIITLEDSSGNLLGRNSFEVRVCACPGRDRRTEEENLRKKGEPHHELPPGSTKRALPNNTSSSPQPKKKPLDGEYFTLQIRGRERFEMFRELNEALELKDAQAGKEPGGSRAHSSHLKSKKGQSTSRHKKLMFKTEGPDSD
Chain of Oxysterols receptor LXR-alpha (Homo sapiens) (Q13133 whole entry, looked up): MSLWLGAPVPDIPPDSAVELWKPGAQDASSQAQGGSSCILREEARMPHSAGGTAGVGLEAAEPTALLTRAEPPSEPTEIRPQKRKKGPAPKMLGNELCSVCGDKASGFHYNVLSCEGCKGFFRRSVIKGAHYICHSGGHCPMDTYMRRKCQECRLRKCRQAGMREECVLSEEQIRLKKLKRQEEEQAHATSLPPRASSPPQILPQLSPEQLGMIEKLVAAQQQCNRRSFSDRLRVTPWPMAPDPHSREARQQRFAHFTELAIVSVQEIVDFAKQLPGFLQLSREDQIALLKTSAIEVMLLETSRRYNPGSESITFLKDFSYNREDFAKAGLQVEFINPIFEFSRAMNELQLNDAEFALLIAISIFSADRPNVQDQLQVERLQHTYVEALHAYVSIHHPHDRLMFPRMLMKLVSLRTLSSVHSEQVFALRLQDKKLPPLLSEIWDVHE
Chain of Nuclear receptor subfamily 4 group A member 2 (Homo sapiens) (P43354 whole entry, looked up, the tested form may be a part): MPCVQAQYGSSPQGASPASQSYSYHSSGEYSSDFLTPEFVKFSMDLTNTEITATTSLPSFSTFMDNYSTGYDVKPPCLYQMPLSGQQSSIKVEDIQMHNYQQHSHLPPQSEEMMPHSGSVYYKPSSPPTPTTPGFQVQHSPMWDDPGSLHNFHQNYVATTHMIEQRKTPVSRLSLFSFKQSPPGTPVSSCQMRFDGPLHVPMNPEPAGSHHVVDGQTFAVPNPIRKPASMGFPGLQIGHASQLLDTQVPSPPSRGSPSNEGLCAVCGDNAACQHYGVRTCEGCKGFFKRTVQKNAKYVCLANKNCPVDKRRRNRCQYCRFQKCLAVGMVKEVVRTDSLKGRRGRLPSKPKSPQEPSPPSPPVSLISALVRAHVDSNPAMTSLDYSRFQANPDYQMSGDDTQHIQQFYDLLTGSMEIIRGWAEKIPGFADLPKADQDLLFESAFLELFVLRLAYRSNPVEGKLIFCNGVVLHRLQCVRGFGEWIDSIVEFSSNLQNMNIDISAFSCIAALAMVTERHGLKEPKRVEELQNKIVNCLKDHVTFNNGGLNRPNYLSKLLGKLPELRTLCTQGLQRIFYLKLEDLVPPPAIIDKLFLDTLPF
Chain of Glucocorticoid receptor (Homo sapiens) (P04150 whole entry, looked up): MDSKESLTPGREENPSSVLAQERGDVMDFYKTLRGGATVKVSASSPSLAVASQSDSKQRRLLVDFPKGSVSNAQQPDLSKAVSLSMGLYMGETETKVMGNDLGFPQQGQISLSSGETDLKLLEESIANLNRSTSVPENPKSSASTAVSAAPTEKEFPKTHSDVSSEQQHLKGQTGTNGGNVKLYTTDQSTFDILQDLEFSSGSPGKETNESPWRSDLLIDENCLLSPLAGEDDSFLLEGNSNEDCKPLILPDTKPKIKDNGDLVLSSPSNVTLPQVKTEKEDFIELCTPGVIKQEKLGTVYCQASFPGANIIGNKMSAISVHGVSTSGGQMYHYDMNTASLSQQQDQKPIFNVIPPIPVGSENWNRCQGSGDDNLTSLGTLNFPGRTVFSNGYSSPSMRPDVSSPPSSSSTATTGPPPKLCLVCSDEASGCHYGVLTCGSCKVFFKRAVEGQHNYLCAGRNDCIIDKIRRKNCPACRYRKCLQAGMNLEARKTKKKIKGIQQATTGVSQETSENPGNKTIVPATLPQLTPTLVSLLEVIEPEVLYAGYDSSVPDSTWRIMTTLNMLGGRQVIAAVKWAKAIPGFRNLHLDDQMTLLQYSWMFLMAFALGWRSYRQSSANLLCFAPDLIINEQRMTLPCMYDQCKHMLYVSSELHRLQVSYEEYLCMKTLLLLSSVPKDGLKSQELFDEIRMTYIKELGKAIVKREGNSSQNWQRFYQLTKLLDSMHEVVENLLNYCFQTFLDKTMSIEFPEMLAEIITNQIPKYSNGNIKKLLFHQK

CCCN(CCOc1c(Cl)cc(Cl)cc1Cl)C(=O)n1ccnc1
inactive: [1] | [2] | [3] | [4] | [5] | [6] | [7] | [8] | [9] | [10] | [11] | [12] | [13] | [14] | [15] | [16]
active: [14] 4.52 µM

ClC1C(Cl)C(Cl)C(Cl)C(Cl)C1Cl (stereo not drawn)
active: [4] 139 µM | [14] 33.2 µM and 26.2 µM | [15] 150 µM and 77.6 µM
inactive: [1] | [2] | [3] | [4] | [17] | [5] | [6] | [7] | [8] | [9] | [10] | [11] | [12] | [13] | [18] | [14] | [15] | [16]

O=S(=O)(O)C(F)(F)C(F)(F)C(F)(F)C(F)(F)C(F)(F)C(F)(F)C(F)(F)C(F)(F)F
inactive: [1] | [2] | [3] | [17] | [5] | [6] | [7] | [8] | [9] | [10] | [11] | [12] | [13] | [14] | [19] | [15] | [16]
active: [11] 111 µM | [12] 133 µM | [13] 23 µM and 48.3 µM | [14] 24.7 µM [middle of 9 runs] | [19] 135 µM and 54.7 µM | [15] 108 µM and 66.1 µM and 240 µM

CNC(=O)Oc1cccc(N=CN(C)C)c1
active: [12] 82.3 µM | [14] 50 µM | [19] 25.7 µM
not listed: [2] | [3] | [8] | [9] | [18] | [20]
inactive: all other assays above

Cc1[nH]c(=O)n(C(C)(C)C)c(=O)c1Cl
active: [14] 20.1 µM
not listed: [2] | [3] | [4] | [9] | [15] | [19] | [20]
inactive: all other assays above

O=[N+]([O-])/N=C1\NCCN1Cc1ccc(Cl)nc1
not listed: [2] | [3] | [6] | [7] | [15] | [18]
inactive: all other assays above

CC1(C)C(C=C(Cl)Cl)C1C(=O)OC(C#N)c1ccc(F)c(Oc2ccccc2)c1 (stereo not drawn)
active: [14] 7.81 µM
not listed: [4] | [6] | [17] | [19]
inactive: all other assays above

CCC(C)(C)C(=O)OC1=C(c2ccc(Cl)cc2Cl)C(=O)OC12CCCCC2
active: [13] 4.04 µM | [14] 1.27 µM | [16] 13.4 µM
not listed: [2] | [4] | [6] | [7] | [8] | [19] | [20]
inactive: all other assays above

O=[N+]([O-])c1c(Cl)c(Cl)c(Cl)c(Cl)c1Cl
active: [18] 13.8 µM | [14] 4.17 µM
not listed: [2] | [3] | [4] | [7] | [19]
inactive: all other assays above

C[C@H]1[C@H](c2ccc(Cl)cc2)SC(=O)N1C(=O)NC1CCCCC1
active: [14] 13.5 µM
not listed: [2] | [4] | [8] | [18] | [19] | [20]
inactive: all other assays above

CNC(=O)CSP(=S)(OC)OC
not listed: [2] | [3] | [4] | [15] | [18] | [19] | [20]
inactive: all other assays above

COc1nn(CSP(=S)(OC)OC)c(=O)s1
active: [14] 23.4 µM
not listed: [2] | [3] | [6] | [9] | [19]
inactive: all other assays above

— PubChem BioAssay (EPA / NIEHS)
